The values below come from PubChem BioAssay.

Several values for one entry are separate records, joined by “and”; a condition that tells them apart may be missing. Equal entries are not always repeated. Records with an inconclusive call do not appear. Some compounds were tested as several samples or in several runs, with calls that do not always agree. Activity calls are given as the source filed them.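 How the source made its calls, unless noted: active means normalized viability below 100% at a tested concentration; inactive means the rest.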

A short description of assay [1]: viability loss in pontine glioma line – cell-based, SU-DIPG-XVII, MIPE5.0, CellTiter-Glo, qHTS, dose response (AID 1347060; cut-off not given, nearly all actives have AC50 up to about 26 µM;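 on AC50: cells exposed to compound for 48 hours before viability readout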). Conditions: CellTiter-Glo ATP luminescence. A general note: In ATP-based viability assays light output follows the ATP content of the culture.
Assay [2] is described as follows: viability loss in pontine glioma line – cell-based, SU-DIPG-XIII, MIPE4.0, CellTiter-Glo, qHTS, dose response (AID 1347061; cut-off not given, nearly all actives have AC50 up to about 37 µM;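 further: cells exposed to compound for 48 hours before readout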). Conditions: CellTiter-Glo ATP luminescence.
Assay [3] can be described thus: viability loss in pontine glioma line – cell-based, JHH-DIPG-1, MIPE4.0, CellTiter-Glo, qHTS, dose response (AID 1347062; cut-off not given, nearly all actives have AC50 up to about 27 µM;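 on AC50: cells exposed to compound for two days before readout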). Conditions: JHH-DIPG-1 viability, CellTiter-Glo ATP luminescence.
Assay [4] is described as follows: viability loss in pontine glioma line – cell-based, SU-DIPG-IV, MIPE4.0, CellTiter-Glo, qHTS, dose response (AID 1347063; cut-off not given, nearly all actives have AC50 up to about 30 µM;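 further: compound exposure lasted 48 hours before the viability readout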). The conditions noted are these: CellTiter-Glo ATP luminescence.
Assay [5] can be described thus: viability loss in pontine glioma line – cell-based, SU-DIPG-XIII, MIPE5.0, CellTiter-Glo, qHTS, dose response (AID 1347064; cut-off not given, nearly all actives have AC50 up to about 23 µM;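 on AC50: cells exposed to compound for 48 hours before the viability read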). Conditions: CellTiter-Glo ATP luminescence.
A short description of assay [6]: viability loss in pontine glioma line – cell-based, SU-DIPG-XXV, MIPE5.0, CellTiter-Glo, qHTS, dose response (AID 1347065; cut-off not given, nearly all actives have AC50 up to about 26 µM;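 further: cells exposed to compound for 48 hours before ATP readout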). Conditions: CellTiter-Glo ATP luminescence.
Assay [7] can be described thus: JHH-DIPG-1 glioma cell viability, MIPE5.0 library, CellTiter-Glo luminescence, qHTS (AID 1347067; cut-off not given, nearly all actives have AC50 up to about 26 µM;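 further: cells exposed to compound for 48 hours before readout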). Conditions: JHH-DIPG-1 glioma viability, CellTiter-Glo ATP luminescence.
A short description of assay [8]: growth inhibition of DIPG cells – cell-based, MIPE4.0 library, CellTiter-Glo luminescence, qHTS (AID 1347066; cut-off not given, nearly all actives have AC50 up to about 30 µM;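 further: cells exposed to compound for 48 hours before readout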). The conditions noted are these: SU-DIPG-VI viability, CellTiter-Glo ATP luminescence.
Assay [9] in a line: growth inhibition of DIPG cells – cell-based, MIPE5.0 library, qHTS (AID 1347068; cut-off not given, nearly all actives have IC50 up to about 30 µM;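 on IC50: cells exposed to compound for 48 hours before viability readout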). The conditions noted are these: SU-DIPG-XXV viability. In general terms: qHTS replaces the single test concentration by a dilution series.
The nature of assay [10]: viability loss with induced miR-34 in A549 – imaging, A549 dox-inducible miR-34, nuclei and caspase counts, primary screen (AID 1347080;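 active means compounds whose cell count with miR-34 switched on is under 0.7 times the count with it off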). The conditions noted are these: A549 miR-34 inducible, Hoechst nuclei count, 48 h.
The nature of assay [11]: MELAS cybrid and Rieske KO viability enhancers – cell-based, MELAS cybrids, Rieske KO mouse fibroblasts, CellTiter-Glo, primary screen (AID 1508586;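 active means mean z-score across replicates of 1.96 or higher in either the MELAS or the Rieske mutant cell line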;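 further: z relative to plate mean and SD of compound and empty wells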). Conditions: low glucose.
The nature of assay [12]: compounds altering HSF1 focus formation in cells – imaging, Selleck Cancer Library (AID 1347162; in the data active means plate-normalised HSF1 focus index below about 0.46). Conditions: human cells, HSF1 nuclear foci imaging, at 10 µM; SSMD: measured here: HSF1 foci SSMD mean; cell count: measured here: cell number; plate-normalised HSF1 focus index: stronger effect = lower value.
A short description of assay [13]: drug combination growth inhibition, ovarian cancer – cell-based, oncology-focused library, rucaparib conditional, profiling panel (AID 1508598). The conditions noted are these: patient-derived ovarian cancer cells, CellTiter-Glo viability, 144 h, stronger effect = lower value.
[14] abbreviates: stronger effect = lower value, cell number ratio, induced over uninduced.
Setting [15] is: measured here: relative caspase fold change +Dox/-Dox.
Setting [16] is: measured here: total cells with miR-34 induction, stronger effect = lower value.
Setting [17] is: measured here: total cells without miR-34 induction.
The mark [18] stands for this setting: MELAS cybrid survival, CellTiter-Glo 48 h, stronger effect = higher value.
Where [19] appears, read: Rieske KO mouse fibroblast survival, CellTiter-Glo 72 h.

Usually AC50 stands for the midpoint of the concentration-response curve, whichever way the signal moves. `CC[C@H]1OC(=O)[C@H](C)C(=O)[C@H](C)[C@@H](O[C@H]2O[C@H](C)C[C@H](N(C)C)[C@H]2O)[C@](C)(OC)C[C@@H](C)C(=O)[C@H](C)[C@H]2N(CCCCn3cnc(-c4cccnc4)c3)C(=O)O[C@]12C`: the AC50 in assay [1] is 26300 nM (active). Further, the outcome in assay [2], in assay [3], in assay [4], in assay [5], in assay [6] and in [7] was inactive.
Broadly, the IC50 is the point on the concentration scale where inhibition reaches its midpoint. Consider `CN[C@@H]1C[C@H]2O[C@@](C)([C@@H]1OC)n1c3ccccc3c3c4c(c5c6ccccc6n2c5c31)C(=O)N[C@H]4O`, for which the AC50 in assay [1] is 135 nM (active); in [2], 590 nM (active); in assay [3] it was 187 nM (active); in assay [4] it was 1320 nM (active); in assay [5], 85.5 nM (active); in [6], 30.3 nM (active). In addition, the AC50 in [8] was 296 nM (active); in [7], 38.2 nM (active). Further, in [9], the half-maximal inhibitory concentration (IC50) is 605 nM (active).
Take `CN(C)C(N)=NC(=N)N`: the compound was classed as inactive in assay [1], in assay [2], in [3], in assay [4], in assay [5] and in assay [6]. The result in assay [8] and in assay [9] was inactive.
In the case of `CC(=O)O[C@H]1C[C@@H]2CC[C@@H]3[C@H](CC[C@@]4(C)[C@H]3C[C@H]([N+]3(C)CCCCC3)[C@@H]4OC(C)=O)[C@@]2(C)C[C@@H]1[N+]1(C)CCCCC1`, the call in [1], in assay [2], in assay [3], in assay [4], in assay [5] and in assay [6] was inactive. Also, the compound was called inactive in assay [8] and in assay [9]. The fold change in assay [10] (setting [14]) was 1.08 (inactive) and 0.979 (inactive) and 0.882 (inactive); in [10] (setting [15]), 0.886 and 0.709 and 0.967. For the same compound, the cell count in assay [10] (setting [16]) is 10300 and 9210 and 9980; in [10] (setting [17]) it was 9560 and 9410 and 11300. The z-score in [11] (setting [18]) was -0.0905 (inactive) and -0.925 (inactive); in [11] (setting [19]) it was -1.19 and -0.284.
Take `O=C(/C=C/c1ccc(/C=C/C(=O)Nc2ccc(C3=NCCN3)cc2)cc1)Nc1ccc(C2=NCCN2)cc1`: the AC50 in assay [1] was 2350 nM (active). Further, the result in [2], in assay [3], in assay [4], in assay [5], in assay [6] and in assay [8] was inactive. Besides, the call in assay [7] was inactive. Moreover, the fold change in [10] (setting [14]) was 1.13 (inactive); in assay [10] (setting [15]) it was 1.21. Also, the figures for the cell count in assay [10] (setting [16]) and in [10] (setting [17]) were 6840 and 6050, respectively.
By viability is commonly meant a read-out of living cells in per cent, often relative to untreated cells. `CN1CCN(c2ccc3nc(-c4c(N)c5c(F)cccc5[nH]c4=O)[nH]c3c2)CC1`: the AC50 in assay [1] was 525 nM (active); in [2], 2960 nM (active); in assay [3] it was 26400 nM (active); in assay [4] it was 23500 nM (active); in assay [5], 1050 nM (active); in [6], 468 nM (active). Besides, the AC50 in assay [8] is 20900 nM (active); in assay [7], 11800 nM (active). Also, the fold change in assay [10] (setting [14]) is 1.57 (inactive) and 1.08 (inactive); in [10] (setting [15]), 0.308 and 0.757. Besides, the cell count in [10] (setting [16]) was 744 and 794; in assay [10] (setting [17]), 472 and 732; in assay [12], 5510. In addition, in assay [12], the SSMD was -9.43. For the same compound, the plate-normalised HSF1 focus index in [12] is 0.516 (inactive). The z-score was 3.68 (active) and -0.215 (inactive) in [11] (setting [18]); -0.494 and -0.354 in [11] (setting [19]). In addition, the viability was 112% (inactive) in assay [13] (at 0.000305 µM, OCI-C5x cells, with rucaparib 10 µM, 100% = cells with rucaparib alone); 107% (inactive) in [13] (at 0.000305 µM, OCI-C5x cells, without rucaparib); 123% (inactive) in assay [13] (at 0.000305 µM, OCI-P5x cells, with rucaparib 20 µM, 100% = cells with rucaparib alone); 105% (inactive) in assay [13] (at 0.000305 µM, OCI-P5x cells, without rucaparib); 111% (inactive) in assay [13] (at 0.00122 µM, OCI-C5x cells, with rucaparib 10 µM, 100% = cells with rucaparib alone); 104% (inactive) in assay [13] (at 0.00122 µM, OCI-C5x cells, without rucaparib). Also, the viability in [13] (at 0.00122 µM, OCI-P5x cells, with rucaparib 20 µM, 100% = cells with rucaparib alone) was 118% (inactive); in assay [13] (at 0.00122 µM, OCI-P5x cells, without rucaparib), 107% (inactive); in assay [13] (at 0.00488 µM, OCI-C5x cells, with rucaparib 10 µM, 100% = cells with rucaparib alone), 121% (inactive); in assay [13] (at 0.00488 µM, OCI-C5x cells, without rucaparib), 115% (inactive); in [13] (at 0.00488 µM, OCI-P5x cells, with rucaparib 20 µM, 100% = cells with rucaparib alone) it was 136% (inactive); in assay [13] (at 0.00488 µM, OCI-P5x cells, without rucaparib), 109% (inactive). Moreover, the viability in assay [13] (at 0.0195 µM, OCI-C5x cells, with rucaparib 10 µM, 100% = cells with rucaparib alone) is 104% (inactive); in assay [13] (at 0.0195 µM, OCI-C5x cells, without rucaparib) it was 112% (inactive); in [13] (at 0.0195 µM, OCI-P5x cells, with rucaparib 20 µM, 100% = cells with rucaparib alone), 99.7% (active); in assay [13] (at 0.0195 µM, OCI-P5x cells, without rucaparib), 76.1% (active); in assay [13] (at 0.0781 µM, OCI-C5x cells, with rucaparib 10 µM, 100% = cells with rucaparib alone), 118% (inactive); in [13] (at 0.0781 µM, OCI-C5x cells, without rucaparib), 143% (inactive). Also, the viability in assay [13] (at 0.0781 µM, OCI-P5x cells, with rucaparib 20 µM, 100% = cells with rucaparib alone) is 133% (inactive); in assay [13] (at 0.0781 µM, OCI-P5x cells, without rucaparib), 107% (inactive); in [13] (at 0.313 µM, OCI-C5x cells, with rucaparib 10 µM, 100% = cells with rucaparib alone), 125% (inactive); in assay [13] (at 0.313 µM, OCI-C5x cells, without rucaparib) it was 119% (inactive); in [13] (at 0.313 µM, OCI-P5x cells, with rucaparib 20 µM, 100% = cells with rucaparib alone), 129% (inactive); in [13] (at 0.313 µM, OCI-P5x cells, without rucaparib), 104% (inactive). Further, the viability in assay [13] (at 1.25 µM, OCI-C5x cells, with rucaparib 10 µM, 100% = cells with rucaparib alone) was 148% (inactive); in [13] (at 1.25 µM, OCI-C5x cells, without rucaparib), 127% (inactive); in assay [13] (at 1.25 µM, OCI-P5x cells, with rucaparib 20 µM, 100% = cells with rucaparib alone), 123% (inactive); in assay [13] (at 1.25 µM, OCI-P5x cells, without rucaparib) it was 90.6% (active); in [13] (at 5 µM, OCI-C5x cells, with rucaparib 10 µM, 100% = cells with rucaparib alone), 3.71% (active); in [13] (at 5 µM, OCI-C5x cells, without rucaparib), 73% (active). Besides, the viability is 42.5% (active) in assay [13] (at 5 µM, OCI-P5x cells, with rucaparib 20 µM, 100% = cells with rucaparib alone) and 50% (active) in assay [13] (at 5 µM, OCI-P5x cells, without rucaparib).
